Screening data (PubChem BioAssay)
Shiga inhibitor – A qHTS for Small Molecule Inhibitors of Shiga Toxin; Vero cells, Shiga toxin protein synthesis inhibition reporter; AID 2315, 2010; 290,000 compounds, 9.2% hits; inhibition, % at 38.7 µM; in the data active = inhibition mostly above about 28%, no sharp cut-off; inactive = mostly below about 43%
TbPYK inhibitor – qHTS of Trypanosoma Brucei Inhibitors; TbPYK enzyme, Kinase-Glo Plus ATP luminescence, 45 min; AID 624173, 2012; pyruvate kinase (Trypanosoma brucei), Q57TT1; Potency, µM (top dose mostly 76.8 µM), most hits filed as inhibitors; 410,000 compounds, 0.12% hits; active = well fitted curve in the direction sought with a large enough effect; inconclusive = small, poorly fitted or top-dose-only effect, or another doubt; inactive = no such curve, though single readings can be large; an effect the other way counts as inactive or inconclusive; also: nearly all actives have a fitted effect of over 50% in size
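Luminescent Kinase-Glo Plus end-point after 45 min room-temperature reaction of T. brucei pyruvate kinase started with 130 uM ADP (final). Buffer TEA 50 mM pH 7.2 with KCl, MgCl2, BSA, Tween-20; titration-based qHTS with fitted concentration-effect curves.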
NS1 function inh – qHTS Assay for Inhibitors of Influenza NS1 Protein Function. Potency, µM (doses to about 46.1 µM). 270,000 compounds, 0.4% hits; also: actives are rising curves; nearly all actives have a fitted effect of over 50% in size
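Recovery from NS1-induced slow growth read by OD600 in budding yeast switched to galactose assay medium (pH 6.0, -URA) at 1:100 dilution. Compound 23 nl per well; the matching strain lacking NS1 serves as control.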
SARS PLP yeast – qHTS of Yeast-based Assay for SARS-CoV PLP; S. cerevisiae expressing SARS-CoV PLpro, growth rescue; Potency, µM (top dose mostly 32.9 µM), most hits filed as activators; 330,000 compounds, 0.19% hits; also: nearly all actives have a fitted effect of over 55% in size
LmPK inh – qHTS Assay for Inhibitors of Leishmania Mexicana Pyruvate Kinase (LmPK). 290,000 compounds, 0.37% hits. purified LmPK, Kinase-Glo ATP luminescence, 1 h. Potency, µM (titrated, usually from 57.5 µM), actives largely listed as inhibitors. Q27686. AID 1721, 2009; active = well fitted curve in the direction sought with a large enough effect; inconclusive = small, poorly fitted or top-dose-only effect, or another doubt; inactive = no such curve, though single readings can be large; an effect the other way counts as inactive or inconclusive
Target sequence (Q27686 whole entry, looked up): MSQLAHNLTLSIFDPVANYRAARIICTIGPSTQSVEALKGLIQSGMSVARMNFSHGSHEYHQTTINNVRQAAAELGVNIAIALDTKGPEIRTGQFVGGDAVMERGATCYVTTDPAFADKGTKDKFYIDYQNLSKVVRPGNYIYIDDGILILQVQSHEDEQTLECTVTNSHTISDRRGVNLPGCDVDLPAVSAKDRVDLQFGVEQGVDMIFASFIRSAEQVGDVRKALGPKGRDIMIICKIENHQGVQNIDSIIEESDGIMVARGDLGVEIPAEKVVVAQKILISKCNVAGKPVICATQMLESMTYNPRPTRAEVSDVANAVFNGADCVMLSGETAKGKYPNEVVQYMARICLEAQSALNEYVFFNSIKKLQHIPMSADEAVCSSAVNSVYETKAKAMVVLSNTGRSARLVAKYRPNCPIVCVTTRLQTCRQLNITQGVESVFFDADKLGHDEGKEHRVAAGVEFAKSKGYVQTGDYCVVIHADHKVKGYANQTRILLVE
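ATP generated from ADP (0.1 mM) and PEP (0.5 mM) by 0.1 nM LmPK over 1 h at room temperature (pH 7.2 imidazole buffer) was detected by coupled luciferase luminescence. Values were normalized to uninhibited and no-enzyme wells.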
Cycloheximide cs – Cycloheximide Counterscreen for Small Molecule Inhibitors of Shiga Toxin; cell reporter, cycloheximide protein synthesis inhibition counterscreen; max response, %; 300,000 compounds, 12% hits; AID 2314, 2010; in the data active = max response mostly above about 13%, no sharp cut-off; inactive = mostly below about 14%; also: read at 38.3 µM for the half of the compounds with a filed dose
Numbers stand for hits; n = inactive; u = inconclusive; x = not tested or not shown. This excerpt belongs to a sample that is enriched for hits. Unless noted, calls follow the shape of the full dose curve.

SMILES	Shiga inhibitor	TbPYK inhibitor	NS1 function inh	SARS PLP yeast	LmPK inh	Cycloheximide cs
COc1ccc(C(=O)Nc2nnc(C3=COCCO3)o2)cc1	n	n	n	n	n	n
S=c1[nH]nc(-c2ccco2)n1/N=C/c1ccccc1Cl	n	u	n	n	n	n
O=C(NCCc1ccccc1)c1ccc(Cl)cc1[N+](=O)[O-]	67.3	n	n	n	n	27.4
COc1ccc(-c2nnc(-c3ccc(Br)o3)o2)cc1OC	n	n	n	n	n	11
Cc1ccccc1CSCC(=O)N1CCN(c2ccccc2)CC1	70	n	n	n	n	23
COCC(=O)Nc1cccc(-c2nc3cccnc3s2)c1	x	n	x	x	x	x
C(=N\Nc1nccc(-c2cccnc2)n1)/c1ccccc1	89	n	n	n	n	56
Cc1ccc(N2CC(c3nnc(Cc4ccc(F)cc4)o3)CC2=O)cc1 (configuration not stated)	x	n	x	x	x	x
COc1cnc(-c2ccccn2)nc1Oc1ccc(F)cc1F	n	n	x	n	n	33
Cc1ccc(N2CSC3=C(C#N)C(c4cccs4)CC(=O)N3C2)cc1 (configuration not stated)	n	u	n	n	n	n
Cc1ccc(C2C(C(=O)O)c3ccccc3C(=O)N2C)c(C)c1 (configuration not stated)	n	n	n	u	n	n
CCCS(=O)(=O)N1CCC(Cc2ccc(OC)cc2)(C(=O)OCC)CC1	n	n	n	n	n	19.8
Cn1c(SCC#N)nnc1-c1cnccn1	n	n	n	n	n	n
c1ccc2c(c1)Nc1nccnc1S2	128	u	n	n	n	28
CN(C)S(=O)(=O)c1ccc2c(c1)nc(CCC(=O)Nc1ccc3c(c1)OCO3)n2C	48.0	n	n	n	n	9.6
Cc1ccc(S(=O)(=O)N(C)C)cc1NC(=O)COC(=O)c1ccc2c(c1)NC(=O)CS2	n	n	n	n	n	n
C=CCN1CC(O)=C(c2nc3ccccc3[nH]2)C1=N	127.7	n	x	n	n	56.3
COc1cc2c(cc1OC)n(CC(=O)c1ccc(F)cc1)c(=O)n1nc(CCn3nc(C)cc3C)nc21	x	n	x	x	x	x
CCN(CC)CCCNC(=O)c1cn(CC)c2ccc(S(=O)(=O)N3CCC(C)CC3)cc2c1=O	x	n	x	x	x	x
Cc1ccc(-c2ccccc2)n1-c1ccc(C(=O)O)cc1	n	n	n	n	n	15
Cc1cc(C(=O)CSc2n[nH]c(N)n2)c(C)n1-c1ccc(F)cc1	61	n	n	n	n	40
O=C(c1ccccc1)c1ccc(-c2ccc(O)cc2)cc1	68	n	n	n	n	40
Cc1ccc(-c2noc(C3CCN(S(C)(=O)=O)CC3)n2)o1	80	n	n	n	n	20
Cc1cc(=O)[nH]c(SCC(=O)Nc2nonc2C)n1	n	n	n	n	n	n
O=C(Nc1ccc(Cl)c(Cl)c1)c1ccc2c(c1)OCO2	97.8	n	n	n	n	41.6
SMILES	Shiga inhibitor	TbPYK inhibitor	NS1 function inh	SARS PLP yeast	LmPK inh	Cycloheximide cs
CC1CCCN(C(=S)Nc2ccc(Nc3ccccc3)cc2)C1 (configuration not stated)	98.7	n	n	n	n	23.2
O=C1C=C(c2n[nH]nc2-c2ccccc2)C[C@@H](c2ccc(F)cc2)C1	x	n	x	x	x	x
CSc1ccc(-c2nc3ncccn3c2Nc2ccc(C)c(C)c2)cc1	x	n	x	x	x	x
CSCCC(NC(C)=O)C(=O)Oc1ccc2c3c(c(=O)oc2c1)CCCC3 (configuration not stated)	n	n	n	n	n	n
N#Cc1ccc(C(=O)Nc2ccc3ccccc3c2)cc1	103	n	n	n	n	26
O=C(NCc1ccco1)C1CCCN(c2nnc(-n3cccc3)s2)C1 (configuration not stated)	n	n	n	n	n	n
O=S(=O)(NCCc1ccccc1)c1ccc(Br)s1	n	n	n	n	n	n
CCOC(=O)CNC(=O)C(Cc1ccccc1)NC(=O)OCc1ccccc1 (configuration not stated)	n	n	x	n	14.1µM	n
CCCN1CCC(=O)N(C(CSc2ccc(OC)cc2)c2ccccc2)CC1 (configuration not stated)	155.8	x	x	x	x	42.2
COC(=O)c1cccc(-n2c(C)cc(C=O)c2C)c1C	49	n	n	n	n	19
O=C(O)CC/C(=N/NC(=O)c1cccs1)c1ccccc1	24	n	n	n	n	77
Cc1ccc(C(=O)Nc2ccnc(-c3cccnc3)n2)cc1	n	n	x	n	n	36
Cc1ccc(C(=O)c2cncc(Br)c2)cc1	n	n	n	n	n	21.9
O=[N+]([O-])c1ccc(S(=O)(=O)NCCc2cn3ccccc3n2)cc1	n	n	n	n	n	n
Clc1ccccc1CN1CCN(/N=C/C=C/c2ccco2)CC1	58.1	n	n	n	n	26.4
CCN(C(=O)Cn1nc(Cc2ccncc2)c2ccccc2c1=O)c1ccc(OC)cc1	x	n	x	x	x	x
C#CC(C)(C)NS(=O)(=O)c1cc(-c2nnc(Nc3ccc(C)cc3)c3ccccc23)ccc1C	x	n	x	x	x	x
N/C(=N\OC(=O)c1ccc([N+](=O)[O-])cc1Cl)c1ccccn1	n	u	n	n	18µM	14
O=C(/C=C/NNC(=O)c1cccc(Br)c1)c1cccc(Br)c1	n	n	n	n	n	n
Fc1ccc(Nc2ccc(-c3ccc(F)cc3)nn2)cc1	63	n	n	n	n	50
CCOc1ccc(NC(=O)c2ccc3c(=O)n4c(nc3c2)CCCCC4)cc1	n	n	n	n	n	n
O=C(OCCOc1ccc(Br)cc1)c1ccc(Cl)c(S(=O)(=O)N2CCOCC2)c1	x	n	x	n	x	x
Cc1nc(Nc2nc3ccccc3o2)nc(C)c1C	n	u	x	n	18µM	n
O=C(COc1ccc(F)cc1)Nc1ccc2nc(SCc3ccccc3)sc2c1	x	n	x	x	x	x
CC/C(=N\NC(=O)Nc1ccccc1)c1ccccc1	n	n	n	n	n	19
